HttQ103 aggreg = inhibitors of mutant huntingtin aggregate formation in PC12 cells; actives 1.1% (n = 220,000); PC12 HttQ103-GFP aggregates, Acumen cytometry, 40 h; AID 1688; Potency, µM (titrated, usually from 46.1 µM), actives largely listed as inhibitors; further: nearly all actives have a fitted effect of over 60% in size
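Aggregate formation scored by laser-scanning cytometer (488 excitation, 500–530 emission) in lysed PC12 cells expressing Q103-GFP after 100 nM tebufenozide induction; library tested in dose series, with ATPLite reagent added in the multiplex.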
HPGD block = HPGD (human) dehydrogenase inhibition; purified HPGD, NADH fluorescence kinetic, PGE2 substrate; Potency, µM, most hits filed as inhibitors; actives 4.3% (n = 150,000); active means well fitted inhibition curve with a large enough effect, not every such curve was filed as active; inconclusive means small, poorly fitted or top-dose-only effect, or another doubt; inactive means no such curve, though single readings can be large or run the other way
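NADH formation kinetics: reaction with 30 uM PGE2 and 1 mM NAD+ (final), 20 nM enzyme, Tris-HCl pH 8 with Tween 20, after 15 min compound preincubation at room temperature. Fluorescence change, last versus first of five reads.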
IMPase cell inh = membrane-permeable compound that blocks inositol monophosphatase | P97697 | inhibition (IP1 accumulation), % at 46.1 µM | 120,000 tested, under 10 active | CHO-M1 cells, IP1 accumulation, HTRF TR-FRET ratio; active means well fitted curve in the direction sought with a large enough effect in the signal ratio, not every such curve was filed as active; inconclusive means small, poorly fitted or top-dose-only effect, or a change in a side signal; inactive means no such curve, though single readings can be large or run the other way; the % refers to the signal ratio;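 further: cells stimulated with carbachol in lithium chloride buffer; higher means more IMPase inhibition seen as more IP1 and lower FRET ratio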
Target sequence (P97697 whole entry, looked up): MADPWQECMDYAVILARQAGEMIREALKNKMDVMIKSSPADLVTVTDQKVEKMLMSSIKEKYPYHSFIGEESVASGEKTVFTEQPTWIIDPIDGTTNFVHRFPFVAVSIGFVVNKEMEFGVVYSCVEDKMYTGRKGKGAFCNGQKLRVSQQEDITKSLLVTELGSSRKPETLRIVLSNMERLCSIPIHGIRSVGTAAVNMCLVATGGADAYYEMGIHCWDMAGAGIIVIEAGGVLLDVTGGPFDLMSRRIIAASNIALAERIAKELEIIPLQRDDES
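CHO-M1 cells (CHO stably expressing M1 receptor), compound up to 46 uM final, stimulated with carbachol (50 uM as added) in buffer with 50mM LiCl, pH 7.4, 30 min at 37C. Cytosolic IP1 read by TR-FRET; AC50 from Hill fits.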
IMPase Li inh = IMPase inhibition in cells with lithium potentiation; AID 1457; Potency, µM (series often up to 59.4 µM), usual class: inhibitors; actives 0.35% (n = 210,000); CHO-M1 cells, IP1 TR-FRET (IP-One), carbachol + lithium;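 further: IP1 builds up when IMPase is blocked and the TR-FRET signal falls; nearly all actives have a fitted effect of over 50% in size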
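CHO-M1, 2000 cells/well, 16–30 h culture; cpd + low Li+, 30 min 37C; lysis with d2-IP1/Eu-anti-IP1 Ab, 10 min RT; TR-FRET 665/620 ratio and 620 channel; AC50 via Hill.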
ALDH1A1 inh = inhibitors of human aldehyde dehydrogenase 1A1; Potency, µM (titrated, usually from 75.3 µM), usual class: inhibitors; Purified ALDH1A1, NADH fluorescence, propionaldehyde substrate; AID 1030; actives 7.3% (n = 220,000); active means well fitted inhibition curve with a large enough effect, not every such curve was filed as active; inconclusive means small, poorly fitted or top-dose-only effect, or another doubt; inactive means no such curve, though single readings can be large or run the other way
Target sequence (P00352 whole entry, looked up): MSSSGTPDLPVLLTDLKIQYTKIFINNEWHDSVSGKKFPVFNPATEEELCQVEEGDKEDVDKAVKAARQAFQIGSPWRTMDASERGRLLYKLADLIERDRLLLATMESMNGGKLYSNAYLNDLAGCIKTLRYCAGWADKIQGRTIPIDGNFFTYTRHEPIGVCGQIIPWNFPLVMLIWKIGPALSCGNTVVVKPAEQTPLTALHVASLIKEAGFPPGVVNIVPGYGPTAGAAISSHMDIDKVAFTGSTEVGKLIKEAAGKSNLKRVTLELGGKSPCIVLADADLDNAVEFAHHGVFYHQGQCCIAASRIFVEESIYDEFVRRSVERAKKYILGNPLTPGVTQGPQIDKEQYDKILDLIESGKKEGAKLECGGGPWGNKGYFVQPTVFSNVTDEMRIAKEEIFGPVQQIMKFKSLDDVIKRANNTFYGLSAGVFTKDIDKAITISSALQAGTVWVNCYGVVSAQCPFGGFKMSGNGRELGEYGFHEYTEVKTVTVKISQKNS
HTT cytoprotect = Huntington cell model cytoprotection by ATP luminescence | Potency, µM (titrated, usually from 56.4 µM), most hits filed as activators | actives 0.14% (n = 230,000) | PC12 HTT-Q103 induced, cytoprotection, ATP luminescence, 40 h; further: nearly all actives have a fitted effect of over 45% in size
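ATP quantification (ATPlite) reports survival of PC12 cells in which tebufenozide, 100 nM final, switches on Htt exon 1 with 103 glutamines linked to GFP; compounds are titrated.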
Large screens that a line does not name were inactive. In the library only some 9.4% were active in any assay of this set; here they are far more common. Unless noted, the call rests on the fitted dose curve; in most records, active means well fitted curve in the direction sought with a large enough effect; inconclusive means small, poorly fitted or top-dose-only effect, or another doubt; inactive means no such curve, though single readings can be large; an effect the other way counts as inactive or inconclusive.

c1ccc(CCc2ccccc2-c2nc(-c3cccnc3)no2)cc1	HttQ103 aggreg 20µM, ALDH1A1 inh inconclusive
COc1ncc2nc(-c3ccc(F)cc3)c(=O)n(Cc3ccc(F)cc3)c2n1	ALDH1A1 inh inconclusive (no result: HttQ103 aggreg, HPGD block, IMPase cell inh)
CCCNC(=O)COc1nc2ccccc2nc1N1CCOCC1	none (no result: IMPase cell inh, HTT cytoprotect)
COc1ccc(CNC(=O)C(C)Sc2ccc(C)cc2)cc1 (configuration not stated)	ALDH1A1 inh 14µM (no result: HPGD block, IMPase cell inh)
Cc1ccccc1C(=O)Nc1sc2c(c1C(=O)NCc1ccco1)CCC(C(C)(C)C)C2 (configuration not stated)	none (no result: HttQ103 aggreg, HPGD block, IMPase Li inh, ALDH1A1 inh, HTT cytoprotect)
COC(=O)C[C@H]1c2ccccc2C2=C(C[C@@H](C)[C@H]3C(=O)N(c4ccccc4)C(=O)[C@@H]23)N1C(=O)OC	ALDH1A1 inh inconclusive (no result: HttQ103 aggreg, IMPase cell inh)
O=C(CSc1cccc2cccc(Cl)c12)NCc1cccs1	HPGD block 10µM (no result: IMPase cell inh)
Cc1ccc(C(c2nnnn2Cc2ccccc2)N2CCN(Cc3ccccc3)CC2)cc1 (configuration not stated)	ALDH1A1 inh 22µM
OCc1ccccc1O[C@H]1OC(CO)C(O)C(O)C1O (some centres not stated)	none (no result: HttQ103 aggreg, IMPase cell inh, HTT cytoprotect)
CCN(CC(=O)Nc1ccc(C)c(F)c1)CC(=O)NC(C)C	ALDH1A1 inh 3.16µM (no result: HPGD block, IMPase cell inh)
O=C(NCc1cccs1)c1ccccc1C(=O)NCc1cccs1	none
CO[C@@H]1COC(=O)C/C=C\[C@@H](C)COC(=O)[C@H](COCc2ccccc2)NC(=O)C/C=C\[C@H]1C	HTT cytoprotect inconclusive (no result: HttQ103 aggreg, HPGD block, IMPase cell inh, IMPase Li inh)
COc1ccc(C(=O)N/N=C2\CCc3ccccc32)cc1OC	none (no result: HPGD block, IMPase cell inh)
O=C(O)CSc1nnnn1C1CCCCC1	none (no result: HPGD block, IMPase cell inh)
O=C(Sc1cccc2cccnc12)c1ccc(F)cc1	HttQ103 aggreg 10µM, ALDH1A1 inh inconclusive (no result: HPGD block, IMPase cell inh)
O=[N+]([O-])c1ccc2ncnc(Nc3ccc4c(c3)OCCO4)c2c1	HttQ103 aggreg 14.1µM, ALDH1A1 inh 0.355µM (no result: HPGD block, IMPase cell inh)
c1ccc(Cc2nn3c(COc4ccccc4)nnc3s2)cc1	HPGD block 10µM, ALDH1A1 inh 5.01µM
O=C(c1cncc(Br)c1)N1CCc2ccccc2C1	HttQ103 aggreg 10µM, HPGD block 10µM
C=CCn1c(Cc2nc3ccccc3[nH]2)n[nH]c1=S	HPGD block inconclusive, ALDH1A1 inh inconclusive
Cc1ccc(C2CC(=O)NC(SCCC(C)C)=C2C#N)cc1 (configuration not stated)	HPGD block inconclusive, ALDH1A1 inh 13µM
COc1cc(OC)c(OC)cc1CNC1CCCCCC1	HttQ103 aggreg inconclusive
O=C(CN1CCN(C(=O)c2ccco2)CC1)N1CCc2[nH]c3ccccc3c2C1	ALDH1A1 inh 10µM (no result: HPGD block, IMPase cell inh, IMPase Li inh)
O=C(OCC(=O)N1CCN(S(=O)(=O)c2ccc(Cl)cc2)CC1)c1ccc([N+](=O)[O-])o1	ALDH1A1 inh 25.1µM (no result: HPGD block, IMPase cell inh)
CCCCCn1c(=O)c2ccccc2n2c(CCl)nnc12	ALDH1A1 inh 25µM (no result: HPGD block, IMPase cell inh)
O=C(N/N=C/c1cccs1)c1cc(-c2cccc3ccccc23)n[nH]1	HttQ103 aggreg inconclusive, HPGD block 25µM
CC1C(c2ccccc2)N(C)C(c2ccccc2)CC1(O)c1ccccc1 (configuration not stated)	HttQ103 aggreg inconclusive
O=C(CCCN1CCOCC1)c1ccc2c(c1)OCCO2	ALDH1A1 inh inconclusive
O=S(=O)(c1ccccc1)c1cnc(-c2ccccc2)nc1N1CCCCC1	HttQ103 aggreg inconclusive, ALDH1A1 inh 12.6µM (no result: HPGD block, IMPase cell inh)
CCN(CC)S(=O)(=O)c1ccc(N2CCOCC2)c(NC(=O)Cc2ccc(Cl)cc2)c1	HttQ103 aggreg inconclusive, ALDH1A1 inh 25µM (no result: HPGD block, IMPase Li inh)
O=C(C1CCN(S(=O)(=O)N2CCC3(CC2)OCCO3)CC1)N1CCCCC1	HPGD block 15.8µM (no result: IMPase cell inh, HTT cytoprotect)
Nc1ccccc1C(=O)CC(N)C(=O)O (configuration not stated)	HTT cytoprotect inconclusive (no result: HttQ103 aggreg)
CN(c1ccc(OCc2nnc(-c3ccccc3)o2)cc1)S(=O)(=O)c1ccccc1	HPGD block 7.9µM
CCSC1=C(C#N)C(c2ccccc2Cl)CC(=O)N1 (configuration not stated)	ALDH1A1 inh inconclusive
CCN(CC)S(=O)(=O)c1ccc(N2CCOCC2)c(NC(=O)c2c3c(nc4ccccc24)CCC3)c1	ALDH1A1 inh 6.3µM (no result: IMPase cell inh)
CCCCN1CC(O)C(O)C(O)C1CO (configuration not stated)	none (no result: HPGD block, IMPase cell inh, IMPase Li inh, ALDH1A1 inh)
CC(=O)Oc1ccc2c(c1)Oc1cc(OC(C)=O)ccc1C21OC(=O)c2ccccc21	HttQ103 aggreg 0.32µM, ALDH1A1 inh inconclusive
COc1ccc(CNC(=O)c2c(-c3cc(Cl)c(OC)c(Cl)c3)noc2C)cc1	IMPase Li inh inconclusive, ALDH1A1 inh 0.045µM
CCOC(=O)c1c(NC(=O)c2cccs2)sc(C(=O)N(C)C)c1C	HPGD block 16µM, ALDH1A1 inh 22µM
CCOC(=O)c1c(NC(=O)c2cccs2)sc(C(=O)N2CCOCC2)c1C	none (no result: HttQ103 aggreg, HPGD block, IMPase cell inh, IMPase Li inh, ALDH1A1 inh)
CN(C)S(=O)(=O)c1ccc(NC(=S)NC(=O)c2cccs2)cc1	ALDH1A1 inh inconclusive (no result: HPGD block, IMPase cell inh, IMPase Li inh)
COc1ccc(S(=O)(=O)N2CCN(C(=O)COc3ccccc3)CC2)cc1	ALDH1A1 inh inconclusive (no result: HPGD block, IMPase cell inh)
Cc1ccc(S(=O)(=O)N(C)Cc2ccc(C(=O)NN=C3C4CC5CC(C4)CC3C5)cc2)cc1	ALDH1A1 inh 0.5µM (no result: HPGD block, IMPase Li inh)
CN1C(=O)C2(c3ccccc31)C1CCCC=C1C(C#N)=C(N)C2(C#N)C#N (configuration not stated)	ALDH1A1 inh inconclusive, HTT cytoprotect 20µM (no result: HttQ103 aggreg)
CC(C)=CCC/C(C)=C/COc1ccc2ccc(=O)oc2c1	HPGD block inconclusive, ALDH1A1 inh inconclusive (no result: IMPase cell inh)
Cc1c(N=C=O)cccc1N=C=O	none (no result: HttQ103 aggreg, IMPase cell inh)
COc1ccccc1N1C(=O)CC(Nc2ccc(N3CCOCC3)cc2)C1=O (configuration not stated)	ALDH1A1 inh inconclusive
O=C(OCC(=O)N1CCN(S(=O)(=O)c2ccccc2)CC1)c1ccc([N+](=O)[O-])o1	ALDH1A1 inh 20µM (no result: HPGD block, IMPase cell inh)
CNC(=O)/C(C#N)=C\c1ccc(CNS(=O)(=O)c2ccccc2)o1	none (no result: IMPase cell inh)
CC(C)CCn1c(=O)c2ccccc2n2c(CN3CCCC3)nnc12	ALDH1A1 inh inconclusive (no result: HPGD block, IMPase cell inh)
